Measurements reported in PubChem BioAssay (NCI).
About 83,000 compounds went through this panel and 20% of them were active in at least one assay; those are over-represented in the sample as a whole.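 Results are percent growth after 48 hours of single-concentration exposure. 100 means growth as in untreated cells, lower positive values show inhibition; negative values down to -100 show cell death.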 A number with no mark means an inactive call. The source made the active and inactive calls. How the source made its calls: active means growth percent below 10; inactive means the rest.

Tests used:
Assay in all cases: NCI-60 one-dose screen, 48 h (100 = growth as untreated, 0 = no growth, -100 = all killed)
Conditions in all cases: 10 µM unless noted
[1] = test system: T-47D breast
[2] = test system: BT-549 breast
[3] = test system: MDA-MB-435 melanoma
[4] = test system: SW-620 colon
[5] = test system: MCF7 breast
[6] = test system: HCT-116 colon
[7] = test system: HCC-2998 colon
[8] = test system: KM12 colon

| SMILES | growth [1] | growth [2] | growth [3] | growth [4] | growth [5] | growth [6] | growth [7] | growth [8] |
| --- | --- | --- | --- | --- | --- | --- | --- | --- |
| CCCCn1c(=O)c(-c2cc(-c3ccc(Cl)cc3)nc(-c3ccc(Cl)cc3)c2)cc2cc(C)ccc21 | 95.8% | 103% | 104% | 99.6% | 97.6% | 99.8% | 105% | 102% |
| Fc1cc(-c2nnc3n2NC(=Nc2ccc(Cl)cc2)CS3)c(Cl)cc1Cl | 79.2% | 94.7% | 64.2% | 95.7% | 86.9% | 91.3% | 75.3% | 60.5% |
| Cc1ccc(C(=O)NCCNc2nccc(-c3c(-c4cccc(F)c4)nc4sccn34)n2)cc1 | 42.4% | 55.2% | 41.6% | 61.8% | 27.2% | 27% | 64.2% | – |
| COc1ccn2c(C(C)=O)cc(C(=O)c3ccc4c(c3)Sc3ccccc3N4)c2c1 | 57.4% | 55.6% | -32.9% (active) | 23.4% | 20.9% | 1.38% (active) | 21.2% | – |
| COC(=O)/C=C1\S/C(=N\Nc2ccc([N+](=O)[O-])cc2[N+](=O)[O-])N(C2CCCCC2)C1=O | 12.9% | 86% | 79% | 22.7% | 23.1% | 29.8% | 63.1% | – |
| O=C(O)CCC/C=C\C[C@H]1C=CC(=O)/C1=C/C[C@@H](O)CCc1cccc(C(F)(F)F)c1 | 21.4% | 5.1% (active) | -53.5% (active) | -35.8% (active) | 11% | -66.4% (active) | -84.4% (active) | – |
| Cc1nc(S(=O)(=O)c2ccccc2)c(S(=O)(=O)Cc2ccc([N+](=O)[O-])cc2)o1 | 77% | 87.7% | 101% | 90.9% | 74.2% | 86.6% | 97.7% | 106% |
| NCCCNc1nc2ccccc2c2c(=O)c3cc(C(F)(F)F)ccc3sc12 | 27.2% | 87.7% | -80.9% (active) | -74.5% (active) | -49.4% (active) | -70.4% (active) | -84.6% (active) | – |
| c1ccc2cc(C[n+]3ccn(CCCCCCn4cc[n+](Cc5ccc6ccccc6c5)c4)c3)ccc2c1 | 38.5% | 9.69% (active) | 59.2% | 95.5% | 49.8% | 45.2% | 59.4% | – |
| COc1ccc(OC)c(/C=C/C(=O)N/N=C/c2ccc(Cl)cc2)c1 | 29.5% | 63.5% | -32.4% (active) | 19.9% | 8.93% (active) | 5.72% (active) | 2.34% (active) | 18% |
| CN(C(=O)NCc1cccc(F)c1Cl)[C@H](COC(=O)Nc1cc2ccccc2cn1)CC(O)CO (stereo partly specified) | 89% | 43.9% | 104% | 92.2% | 98.9% | 95.4% | 110% | – |
| CN1CCN(Cc2ccc(NC(=O)c3ccc(C(C)(C)C)c(C#Cc4cnc5cccnn45)c3)cc2C(F)(F)F)CC1 | 26.6% | 88.5% | -88.5% (active) | -61.9% (active) | -74.3% (active) | -70.8% (active) | -81.6% (active) | – |
| C=C1C(=O)O[C@H]2[C@H]1CC/C(COC(=O)CCSSCCC(=O)OC/C1=C/CC[C@@]3(C)O[C@H]3[C@H]3OC(=O)C(=C)[C@@H]3CC1)=C\CC[C@@]1(C)O[C@@H]21 | -8.54% (active) | -78.5% (active) | 10.8% | -77.7% (active) | -49.4% (active) | -90.2% (active) | 67% | – |
| NC[C@@H]1O[C@H](O[C@@H]2[C@@H](CO)OC(O[C@@H]3[C@@H](O)[C@H](N)C[C@H](N)[C@H]3OC3O[C@H](CN)[C@@H](O)[C@H](O)[C@H]3N)[C@@H]2O)[C@H](N)[C@@H](O)[C@@H]1O (stereo partly specified) | 115% | 109% | 102% | 109% | 103% | 102% | 108% | – |
| O=C(N=c1oc2ccccc2cc1-c1cc2ccccc2[nH]1)Nc1ccc(Cl)cc1 | 91.1% | 90.7% | 104% | 95.5% | 83.5% | 89.2% | 99.7% | – |
| C#C[C@]1(O)CC[C@H]2[C@@H]3CC=C4c5sc(Nc6ccccc6)nc5CC[C@]4(C)[C@H]3CC[C@@]21C | 28.6% | 19.9% | 34.4% | 3.04% (active) | 8.14% (active) | -33.3% (active) | 45.3% | – |
| COc1ccc(-c2nn(C(=O)c3cc(OC)c(OC)c(OC)c3)c3cc(N)ccc23)cc1 | 59.9% | 21.5% | 5.29% (active) | 31.6% | 6.74% (active) | 5.15% (active) | 25.1% | – |

| SMILES | growth [1] | growth [2] | growth [3] | growth [4] | growth [5] | growth [6] | growth [7] | growth [8] |
| --- | --- | --- | --- | --- | --- | --- | --- | --- |
| Cc1cccc(OCC(O)CN2CCN(c3ccc(Cl)cc3)CC2)c1 (stereo unspecified) | 107% | 99.6% | 111% | 104% | 87.5% | 86.7% | 110% | 106% |
| O=c1cc(SCc2ccccc2)nc[nH]1 | 114% | 103% | 106% | 107% | 101% | 104% | 112% | – |
| Cc1ccc(C(=O)NN2C(=O)CSC2c2cccc([N+](=O)[O-])c2)cn1 (stereo unspecified) | 96.1% | 104% | 97% | 98.3% | 112% | 99.6% | 84% | 106% |
| CCN(CC)Cc1cc(Nc2c3ccc(Cl)cc3nc3ccc(OC)cc23)ccc1O | 67.5% | 81.4% | 60.2% | 31.7% | 17.4% | 12.8% | 43.6% | – |
| CNC(C)[C@H]1CCC2C3CCC4C[C@@H](N(C)C(=O)c5ccccc5)CC[C@]4(C)C3CC[C@@]21C (stereo partly specified) | 0.208% (active) | 31% | -25.6% (active) | -21.7% (active) | 5.05% (active) | -1.52% (active) | 18.4% | – |
| CC1CN(C2CCCCC2)C(=S)N(c2ccccc2)C1=O (stereo unspecified) | 103% | 108% | 105% | 103% | 96.1% | 101% | 100% | – |
| Cc1cc(O)c(C2=NN(c3ccc(S(N)(=O)=O)cc3)C(c3ccccc3O)C2)cc1Cl (stereo unspecified) | 21.6% | 99.7% | 10% | -0.676% (active) | 7.94% (active) | -92.9% (active) | -75% (active) | – |
| NC(=O)C1(Nc2ccc(Br)cc2)CCCC1 | 98.9% | 104% | 105% | 106% | 92.2% | 105% | 116% | – |
| COc1ccc(C2CC(c3ccc(Nc4ccnc5cc(Cl)ccc45)cc3)=NN2C=O)cc1 (stereo unspecified) | 51.1% | 63.7% | -3.72% (active) | 70.9% | 40.3% | 55.7% | 57.8% | 66.2% |
| COc1cc(CCC[P+](c2ccccc2)(c2ccccc2)c2ccccc2)c(OC)c(OC)c1OC | 63.5% | 72.9% | 0.374% (active) | 82.6% | 39% | 61.9% | 100% | 75.9% |
| COc1cc(CCC[P+](c2ccccc2)(c2ccccc2)c2ccccc2)c(OC)c2c1OCO2 | 13.9% | 15.8% | 3.48% (active) | 31.1% | 9.9% (active) | 16.4% | 26.7% | – |
| CCOC(=O)c1cn2ncnc(Oc3ccc(NC(=O)NCCN(CC)CC)c(Cl)c3)c2c1C | 45.4% | 81.9% | 9.11% (active) | 28.7% | 58.1% | 36.5% | 68.3% | – |
| c1ccc(OCc2nnc(-c3ccc(Oc4ccccc4)cc3)o2)cc1 | 74.3% | 101% | 101% | 103% | 99.3% | 100% | 114% | – |
| COc1ccc(/C=C/c2c(C(=O)/C=C/c3ccc(C(F)(F)F)cc3)c(C)nc3ccccc23)cc1 | -13.3% (active) | -14.2% (active) | -56.5% (active) | -42.3% (active) | 1.41% (active) | -67.8% (active) | -77% (active) | -67.6% (active) |
| O=C(Nc1nc2ccc(F)cc2s1)c1cccnc1Nc1ccc(Cl)cc1Cl | 0.802% (active) | -9.44% (active) | 26.3% | 20.2% | 13% | 11% | 8.35% (active) | 9.49% (active) |
| O=C(O)C(c1ccccc1)N1C(=O)CSC1=S (stereo unspecified) | 97.7% | 94.2% | 99.5% | 103% | 93.8% | 102% | 112% | – |
